Hits are enriched below; roughly 7.5% of the tested compounds scored in any of these assays.
ELG1 repair inh – inhibitors of ELG1-dependent DNA repair in HEK293T cells | 2.3% of 330,000 active | HEK293T ELG1-luciferase reporter, luminescence, 16 h; DNA damage induced by 5-fluorouridine | Potency, µM (doses to about 46.1 µM), usual class: inhibitors; further: nearly all actives have a fitted effect of over 55% in size
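Quantitative HTS, concentration-response format. 2,000 cells/well co-treated with 5-fluorouridine and compound, 16 hr in 5% CO2 at 37 °C; ONE-Glo luminescence read after 30 min.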
RORg inh – blocks mouse ROR gamma transcriptional activity; Potency, µM (titrated, usually from 53.6 µM), actives largely listed as inhibitors; P51450; 5.4% of 310,000 active; Drosophila S2 Gal4-RORgamma UAS-luciferase reporter, 20 h; further: nearly all actives have a fitted effect of over 60% in size
Target sequence (P51450 whole entry, looked up, the tested form may be a part): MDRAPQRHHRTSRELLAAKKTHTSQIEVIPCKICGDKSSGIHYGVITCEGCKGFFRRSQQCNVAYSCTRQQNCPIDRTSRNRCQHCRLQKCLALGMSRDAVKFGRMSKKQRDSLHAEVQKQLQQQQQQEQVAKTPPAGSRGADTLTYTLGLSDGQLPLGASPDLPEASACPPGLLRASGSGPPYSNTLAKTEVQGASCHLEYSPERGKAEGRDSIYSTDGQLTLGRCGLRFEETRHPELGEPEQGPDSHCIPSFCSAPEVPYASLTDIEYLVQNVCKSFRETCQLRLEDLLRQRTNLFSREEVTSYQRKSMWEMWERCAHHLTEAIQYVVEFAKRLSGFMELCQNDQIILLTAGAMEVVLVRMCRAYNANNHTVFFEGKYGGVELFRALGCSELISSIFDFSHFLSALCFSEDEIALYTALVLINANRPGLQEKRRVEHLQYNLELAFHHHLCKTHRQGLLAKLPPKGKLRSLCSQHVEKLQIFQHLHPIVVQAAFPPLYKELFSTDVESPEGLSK
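Drosophila Schneider cells stably carrying a metallothionein-driven Gal4 DBD–ROR gamma fusion and a UAS-Photinus luciferase reporter were exposed to compound for 1 hr, then induced with copper sulfate (700 uM final) for 20 hr at ambient temperature before luminescence reading.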
B2AR arrestin – recruits beta-arrestin to the human beta2-adrenergic receptor; AID 492947; 0.02% of 330,000 active; P07550; beta-arrestin recruitment to beta2AR, cell-based reporter; Potency, µM (highest dose often 46.1 µM), hits mostly activators; further: nearly all actives have a fitted effect of over 65% in size
TSHR antagonist – antagonists of human thyroid stimulating hormone receptor; TSHR-expressing cells, TSH-stimulated cAMP HTRF, 2 h; stronger effect = lower value; P16473; 0.2% of 330,000 active; activity change, negative = inhibition, % at 11.5 µM;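 active means activity change below a set negative limit, meaning inhibition stronger than a set level, cut at about -70% in these data; inconclusive means activity change between two set negative limits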
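Read-out is FRET at 665 nm (cryptate excitation 337 nm) from a cryptate-tagged anti-cAMP antibody, competed by cell cAMP against cAMP-d2. Compounds are tested on freshly harvested TSHR cells challenged with 4nM TSH (EC80) for 2 hours at 37 deg C.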
VP16 counter – counter-screen for ROR gamma inhibitors: Gal4-VP16 reporter | AID 2546 | Drosophila S2 Gal4-VP16 UAS-luciferase, luminescence, 20 h | Potency, µM (top dose mostly 53.6 µM), usual class: inhibitors | 3.5% of 310,000 active;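 further: Gal4-VP16 expression switched on by copper sulfate through the metallothionein promoter; nearly all actives have a fitted effect of over 50% in size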
Each line names hits and unclear results; the compound was inactive in the other large screens. Unless noted, the call rests on the fitted dose curve; in most records, active means well fitted curve in the direction sought with a large enough effect; inconclusive means small, poorly fitted or top-dose-only effect, or another doubt; inactive means no such curve, though single readings can be large; an effect the other way counts as inactive or inconclusive.

COc1cc2c(cc1OC)[C@@H]1C(=O)c3ccc4oc(C(C)C)cc4c3OC1CO2 (some centres not stated)	RORg inh 5µM, VP16 counter 0.32µM (no result: ELG1 repair inh, B2AR arrestin, TSHR antagonist)
O=c1[nH]c(=S)n(-c2ccc(Cl)cc2)c(O)c1C=Nc1ccc(N2CCOCC2)cc1	RORg inh inconclusive
CCC(=NC(C)c1ccccc1)c1c(O)n(C)c(=O)n(C)c1=O (configuration not stated)	ELG1 repair inh inconclusive, RORg inh inconclusive, VP16 counter 13µM
CN=C=S	none (no result: ELG1 repair inh, B2AR arrestin, TSHR antagonist)
CC/C(=N\Nc1ccccc1)c1c(O)n(C)c(=O)n(C)c1=O	RORg inh inconclusive
O=C(CCl)Nc1nccs1	RORg inh inconclusive, VP16 counter 13µM
C[C@]12O[C@H](C[C@]1(O)CO)n1c3ccccc3c3c4c(c5c6ccccc6n2c5c31)CNC4=O	RORg inh inconclusive, VP16 counter 5.6µM (no result: ELG1 repair inh, B2AR arrestin, TSHR antagonist)
CCCC(c1nnnn1Cc1cccs1)N1CCN(c2nc3ccccc3s2)CC1 (configuration not stated)	ELG1 repair inh 23µM
OCC(Br)(Br)Br	none (no result: ELG1 repair inh, B2AR arrestin, TSHR antagonist)
O=C(O)c1ccccc1SCC(=O)N1c2ccccc2Sc2ccccc21	ELG1 repair inh inconclusive, VP16 counter 14µM
CC(=O)c1c(C)n(Cc2ccccc2)c2ccc(O)cc12	ELG1 repair inh 23µM
Cc1ccc(/C=C2\C(=O)NC(=S)N(c3ccc(F)cc3)C2=O)s1	ELG1 repair inh inconclusive
COc1ccc(C/C(=N\OC(C)=O)c2ccc(OC)cc2)cc1	ELG1 repair inh inconclusive
Cc1oc(-c2ccccc2)nc1CN1C(=O)C(C)N=C(c2ccccc2F)c2cc(Cl)ccc21 (configuration not stated)	RORg inh 13µM
COc1ccc(CC2NC[C@H](O)[C@H]2OC(C)=O)cc1 (some centres not stated)	RORg inh 0.63µM, VP16 counter 0.79µM (no result: ELG1 repair inh, B2AR arrestin, TSHR antagonist)
COc1cc2c(cc1OC)[C@H]1C(=O)c3ccc4c(c3O[C@H]1CO2)C[C@@H](C(C)(C)O)O4	none (no result: RORg inh, VP16 counter)
CCCCCCC(=O)N/N=C/c1c(O)n(C(C)CC)c(=S)[nH]c1=O (configuration not stated)	ELG1 repair inh inconclusive, RORg inh 10µM, VP16 counter inconclusive
COC(=O)c1c(C)n(Cc2ccccc2)c2ccc(O)cc12	none
CC1=C(O)C(=O)C=C2C1=CC=C1[C@]2(C)CC[C@@]2(C)C3C[C@](C)(C(=O)O)CC[C@@]3(C)CC[C@@]12C (some centres not stated)	RORg inh 3.2µM, VP16 counter inconclusive (no result: ELG1 repair inh, B2AR arrestin, TSHR antagonist)
CN(N=O)c1ccc(O)c(O)c1	none (no result: ELG1 repair inh, RORg inh, B2AR arrestin, VP16 counter)
O=C(NC1CCCCCC1)c1ccc[nH]c1=S	RORg inh 0.45µM, VP16 counter 0.79µM
Cc1onc(-c2ccccc2)c1C(=O)Nc1ccc(S(=O)(=O)N2CCCC2)cc1	RORg inh 8.9µM
CN1Cc2c(ccc3c2OCO3)C2C(O)Cc3cc4c(cc3C21)OCO4 (configuration not stated)	none (no result: ELG1 repair inh, B2AR arrestin, TSHR antagonist)
CCOC(=O)c1ccc(N=C(c2ccccc2)c2c(O)n(C)c(=O)n(C)c2=O)cc1	none
C=Cn1ccnc1P(O)(=S)c1nc(C)c(CCOC(C)=O)s1 (configuration not stated)	ELG1 repair inh inconclusive, RORg inh 11µM, VP16 counter inconclusive
COc1cc2c(cc1OC)[C@@H]1C(=O)c3ccc4c(c3O[C@@H]1CO2)C[C@H](C(C)C)O4	ELG1 repair inh 0.058µM
COc1ccc(CC(=O)N2CCN(C)CC2)cc1	none
C=C[C@@H]1CN2CC[C@H]1C[C@H]2[C@H](O)c1ccnc2ccccc12	none (no result: ELG1 repair inh, B2AR arrestin, TSHR antagonist)
Cn1cc(C(=O)NC2CC2)c2ccccc21	none
CCN(CC)CCCC(C)N=C(c1ccccc1)c1c(O)n(C)c(=O)n(C)c1=O (configuration not stated)	RORg inh 0.63µM
Nc1ncnc2c1ncn2[C@@H]1O[C@H](COP(=O)(O)OP(=O)(O)OP(=O)(O)O)[C@H]2OC3(O[C@H]21)C([N+](=O)[O-])=CC(=[N+]([O-])[O-])C=C3[N+](=O)[O-] (some centres not stated)	none (no result: ELG1 repair inh, B2AR arrestin, TSHR antagonist)
FC(Cl)(Cl)Cl	none (no result: ELG1 repair inh, B2AR arrestin, TSHR antagonist)
COc1ccc(CN2CCN(C(=O)Cn3c(=O)oc4cc(Cl)ccc43)CC2)c(OC)c1OC	ELG1 repair inh inconclusive, RORg inh inconclusive, VP16 counter inconclusive
COc1ccc(CC2NCC(O)C2OC(C)=O)cc1 (configuration not stated)	RORg inh inconclusive, VP16 counter 0.079µM (no result: ELG1 repair inh, B2AR arrestin, TSHR antagonist)
COc1ccc([N+](=O)[O-])cc1N=Cc1c(O)n(CCc2ccccc2)c(=O)n(C(C)C)c1=O	ELG1 repair inh 16µM, RORg inh inconclusive
Cc1ccc(/C=C2\C(=O)NC(=S)N(c3ccccc3F)C2=O)s1	ELG1 repair inh 23µM, RORg inh inconclusive, VP16 counter inconclusive
COc1cc2c(cc1OC)C(C(=O)N1CCC3(CC1)OCCO3)C(c1ccccc1F)N(C)C2=O (configuration not stated)	ELG1 repair inh 18µM, RORg inh inconclusive
CCC(=NCCc1c[nH]c2ccccc12)c1c(O)n(-c2ccc(C)cc2)c(=O)[nH]c1=O	ELG1 repair inh inconclusive, RORg inh inconclusive, VP16 counter inconclusive
CCC(=NCCc1c[nH]c2ccccc12)c1c(O)n(C)c(=O)n(C)c1=O	ELG1 repair inh 16µM, VP16 counter inconclusive
COc1ccc(C[C@H]2NC[C@H](O)[C@@H]2OC(C)=O)cc1	RORg inh inconclusive, VP16 counter 35µM (no result: ELG1 repair inh, B2AR arrestin, TSHR antagonist)
COC(=O)[C@@]1(OC)C[C@@H]2O[C@@]1(C)n1c3ccccc3c3c4c(c5c6ccccc6n2c5c31)C(=O)N(C)C4	none (no result: ELG1 repair inh, B2AR arrestin, TSHR antagonist)
O=C(O)C(Cl)(Cl)Br	none (no result: ELG1 repair inh, B2AR arrestin, TSHR antagonist)
CC1CC(C)CN(S(=O)(=O)c2ccc3c(c2)oc(=O)n3CC(=O)NCc2cccnc2)C1 (configuration not stated)	ELG1 repair inh 3.7µM
Cc1cc(C(=O)C[N+]23CCN(CC2)CC3)c(C)n1-c1ccc(Br)cc1	none
O=c1c2cc(N3CCOCC3)ccc2[nH]c(=S)n1Cc1ccc(Cl)cc1	ELG1 repair inh inconclusive, RORg inh 8.9µM, VP16 counter 0.56µM
Cc1cc(C(=O)Cn2nnc(-c3ccc(Cl)cc3)n2)c(C)n1-c1ccccc1	RORg inh inconclusive, VP16 counter 22µM
CCCCCCCC(=O)Cl	none (no result: ELG1 repair inh, B2AR arrestin, TSHR antagonist)
CCN1CCN(c2nc3ccccc3s2)CC1	ELG1 repair inh inconclusive
C/C(=N\NC(=S)Nc1ccccc1)c1c(O)n(C)c(=O)n(C)c1=O	ELG1 repair inh inconclusive, RORg inh 8.9µM, VP16 counter inconclusive
O=C(C1c2ccccc2C(=O)N2CCc3ccccc3C12)N1CCC2(CC1)OCCO2 (configuration not stated)	none
CCN(CC)c1ccc(/C=C/[N+](=O)[O-])cc1	ELG1 repair inh inconclusive, RORg inh 8.9µM
O=C(Nc1ncc(Cc2ccccc2)s1)C1=NCCN1	RORg inh 2µM, VP16 counter inconclusive

Source: PubChem
